The full data set covers some 7,900 targets. This sample favours those with a hit. About 0.6% of all pairs of compound and target were hits.

UniProt Q96LJ8, sequence (Q96LJ8 whole entry, looked up): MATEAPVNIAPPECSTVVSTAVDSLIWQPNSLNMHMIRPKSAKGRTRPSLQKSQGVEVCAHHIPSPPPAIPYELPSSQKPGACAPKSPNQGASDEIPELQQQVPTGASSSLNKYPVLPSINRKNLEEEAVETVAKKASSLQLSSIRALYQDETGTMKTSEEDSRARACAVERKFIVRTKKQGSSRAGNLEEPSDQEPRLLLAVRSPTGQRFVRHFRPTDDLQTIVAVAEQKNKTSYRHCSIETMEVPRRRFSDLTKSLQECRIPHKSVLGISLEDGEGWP
UniProt Q9UBK9, sequence (Q9UBK9 whole entry, looked up): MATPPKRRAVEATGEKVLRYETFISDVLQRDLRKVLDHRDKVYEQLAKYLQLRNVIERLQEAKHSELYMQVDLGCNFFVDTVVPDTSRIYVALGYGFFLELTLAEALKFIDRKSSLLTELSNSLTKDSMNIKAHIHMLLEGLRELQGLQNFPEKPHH
UniProt Q5U3C3, sequence (Q5U3C3 whole entry, looked up): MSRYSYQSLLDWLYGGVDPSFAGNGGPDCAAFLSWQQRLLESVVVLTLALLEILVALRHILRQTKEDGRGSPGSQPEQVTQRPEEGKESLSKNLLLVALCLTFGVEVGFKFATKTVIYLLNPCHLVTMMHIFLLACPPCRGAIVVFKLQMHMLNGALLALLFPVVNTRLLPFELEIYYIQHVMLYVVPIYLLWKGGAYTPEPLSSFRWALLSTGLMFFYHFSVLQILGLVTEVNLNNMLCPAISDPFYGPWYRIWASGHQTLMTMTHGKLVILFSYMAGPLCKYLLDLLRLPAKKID
UniProt Q9UID3, sequence (Q9UID3 whole entry, looked up): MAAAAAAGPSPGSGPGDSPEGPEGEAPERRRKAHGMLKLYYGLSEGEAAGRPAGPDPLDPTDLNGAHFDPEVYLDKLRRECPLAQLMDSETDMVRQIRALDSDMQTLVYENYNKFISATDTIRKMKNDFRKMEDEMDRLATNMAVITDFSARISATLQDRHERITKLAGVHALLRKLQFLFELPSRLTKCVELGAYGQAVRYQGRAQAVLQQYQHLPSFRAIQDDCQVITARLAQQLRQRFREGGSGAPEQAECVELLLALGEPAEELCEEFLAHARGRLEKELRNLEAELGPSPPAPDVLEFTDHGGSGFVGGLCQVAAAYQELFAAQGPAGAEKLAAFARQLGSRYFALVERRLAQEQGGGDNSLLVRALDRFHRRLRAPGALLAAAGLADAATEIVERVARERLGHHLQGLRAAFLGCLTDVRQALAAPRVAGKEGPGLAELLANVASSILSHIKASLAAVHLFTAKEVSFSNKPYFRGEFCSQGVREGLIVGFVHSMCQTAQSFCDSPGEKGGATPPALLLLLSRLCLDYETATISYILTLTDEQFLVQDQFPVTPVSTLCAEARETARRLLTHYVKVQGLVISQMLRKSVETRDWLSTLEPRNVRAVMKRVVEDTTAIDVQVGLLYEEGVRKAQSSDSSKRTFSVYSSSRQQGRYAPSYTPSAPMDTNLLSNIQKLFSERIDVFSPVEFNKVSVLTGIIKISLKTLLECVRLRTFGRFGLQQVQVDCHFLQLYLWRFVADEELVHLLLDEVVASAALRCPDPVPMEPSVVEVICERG
UniProt Q9NVA4, sequence (Q9NVA4 whole entry, looked up): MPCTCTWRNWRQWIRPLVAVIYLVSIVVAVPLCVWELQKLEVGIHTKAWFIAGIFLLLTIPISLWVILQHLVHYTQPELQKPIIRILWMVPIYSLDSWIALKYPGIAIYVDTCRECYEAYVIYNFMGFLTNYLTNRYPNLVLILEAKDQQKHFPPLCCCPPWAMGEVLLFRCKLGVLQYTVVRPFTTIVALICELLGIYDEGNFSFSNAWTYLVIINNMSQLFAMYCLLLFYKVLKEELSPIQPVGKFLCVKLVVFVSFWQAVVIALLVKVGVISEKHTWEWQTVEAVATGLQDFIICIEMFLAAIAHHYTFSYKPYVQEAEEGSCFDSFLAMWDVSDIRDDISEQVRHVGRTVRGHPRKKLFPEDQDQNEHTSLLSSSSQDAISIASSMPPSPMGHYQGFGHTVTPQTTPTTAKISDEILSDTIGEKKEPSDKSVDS
UniProt Q9Y385, sequence (Q9Y385 whole entry, looked up): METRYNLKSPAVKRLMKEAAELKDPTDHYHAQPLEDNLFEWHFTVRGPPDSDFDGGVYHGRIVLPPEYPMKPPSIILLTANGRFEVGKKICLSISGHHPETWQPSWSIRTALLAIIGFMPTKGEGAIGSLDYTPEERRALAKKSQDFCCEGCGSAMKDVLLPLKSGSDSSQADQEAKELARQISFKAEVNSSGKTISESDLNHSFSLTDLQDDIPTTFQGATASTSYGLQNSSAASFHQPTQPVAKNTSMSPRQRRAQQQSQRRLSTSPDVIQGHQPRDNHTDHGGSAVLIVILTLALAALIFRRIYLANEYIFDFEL
UniProt Q9H4I3, sequence (Q9H4I3 whole entry, looked up): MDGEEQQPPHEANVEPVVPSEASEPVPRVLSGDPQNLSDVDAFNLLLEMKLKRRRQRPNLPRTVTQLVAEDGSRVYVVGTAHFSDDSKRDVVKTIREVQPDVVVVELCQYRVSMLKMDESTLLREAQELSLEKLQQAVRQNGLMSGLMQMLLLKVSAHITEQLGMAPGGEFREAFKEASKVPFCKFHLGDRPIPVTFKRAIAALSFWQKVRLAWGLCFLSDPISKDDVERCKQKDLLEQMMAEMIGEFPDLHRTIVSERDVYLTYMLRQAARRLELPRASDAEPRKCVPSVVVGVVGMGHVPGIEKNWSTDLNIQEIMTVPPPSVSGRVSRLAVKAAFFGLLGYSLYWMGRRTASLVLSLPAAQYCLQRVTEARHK
UniProt Q7Z7N9, sequence (Q7Z7N9 whole entry, looked up): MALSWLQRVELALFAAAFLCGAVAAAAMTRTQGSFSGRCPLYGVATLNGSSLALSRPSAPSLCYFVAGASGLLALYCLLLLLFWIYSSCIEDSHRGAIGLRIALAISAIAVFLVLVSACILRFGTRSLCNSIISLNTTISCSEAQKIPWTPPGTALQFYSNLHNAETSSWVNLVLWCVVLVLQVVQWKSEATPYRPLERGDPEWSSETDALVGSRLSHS
UniProt Q96HV5, sequence (Q96HV5 whole entry, looked up): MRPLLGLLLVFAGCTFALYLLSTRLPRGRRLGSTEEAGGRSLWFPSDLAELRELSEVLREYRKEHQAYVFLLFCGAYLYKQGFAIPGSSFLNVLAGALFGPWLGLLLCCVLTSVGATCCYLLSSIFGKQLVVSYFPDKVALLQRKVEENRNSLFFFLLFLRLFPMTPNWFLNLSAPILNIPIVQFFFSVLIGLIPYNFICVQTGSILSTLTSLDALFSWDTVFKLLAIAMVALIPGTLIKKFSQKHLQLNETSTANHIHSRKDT
UniProt Q9NQ34, sequence (Q9NQ34 whole entry, looked up): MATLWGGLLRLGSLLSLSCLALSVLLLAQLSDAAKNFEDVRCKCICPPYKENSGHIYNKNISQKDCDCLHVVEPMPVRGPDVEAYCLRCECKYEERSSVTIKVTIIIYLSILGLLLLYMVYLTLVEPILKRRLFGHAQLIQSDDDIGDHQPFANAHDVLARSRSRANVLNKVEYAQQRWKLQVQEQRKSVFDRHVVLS
UniProt Q9BQB6, sequence (Q9BQB6 whole entry, looked up): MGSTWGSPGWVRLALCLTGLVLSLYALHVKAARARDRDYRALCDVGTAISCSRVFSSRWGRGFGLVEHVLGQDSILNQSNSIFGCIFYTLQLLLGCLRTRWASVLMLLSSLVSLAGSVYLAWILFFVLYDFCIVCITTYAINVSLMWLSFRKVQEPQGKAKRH
UniProt Q6VEQ5, sequence (Q6VEQ5 whole entry, looked up): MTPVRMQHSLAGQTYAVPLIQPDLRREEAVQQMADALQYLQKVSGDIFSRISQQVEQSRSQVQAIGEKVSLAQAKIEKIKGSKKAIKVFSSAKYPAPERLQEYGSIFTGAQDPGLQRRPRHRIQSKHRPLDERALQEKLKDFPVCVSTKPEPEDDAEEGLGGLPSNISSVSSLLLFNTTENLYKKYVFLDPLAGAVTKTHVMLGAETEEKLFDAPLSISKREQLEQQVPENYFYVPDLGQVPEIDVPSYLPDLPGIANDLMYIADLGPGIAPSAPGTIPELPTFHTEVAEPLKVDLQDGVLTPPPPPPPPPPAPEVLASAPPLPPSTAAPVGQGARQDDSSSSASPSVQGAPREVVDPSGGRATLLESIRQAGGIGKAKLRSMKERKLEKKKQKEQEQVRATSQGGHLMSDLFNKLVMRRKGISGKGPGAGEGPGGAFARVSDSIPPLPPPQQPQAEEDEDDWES
UniProt Q9C037, sequence (Q9C037 whole entry, looked up): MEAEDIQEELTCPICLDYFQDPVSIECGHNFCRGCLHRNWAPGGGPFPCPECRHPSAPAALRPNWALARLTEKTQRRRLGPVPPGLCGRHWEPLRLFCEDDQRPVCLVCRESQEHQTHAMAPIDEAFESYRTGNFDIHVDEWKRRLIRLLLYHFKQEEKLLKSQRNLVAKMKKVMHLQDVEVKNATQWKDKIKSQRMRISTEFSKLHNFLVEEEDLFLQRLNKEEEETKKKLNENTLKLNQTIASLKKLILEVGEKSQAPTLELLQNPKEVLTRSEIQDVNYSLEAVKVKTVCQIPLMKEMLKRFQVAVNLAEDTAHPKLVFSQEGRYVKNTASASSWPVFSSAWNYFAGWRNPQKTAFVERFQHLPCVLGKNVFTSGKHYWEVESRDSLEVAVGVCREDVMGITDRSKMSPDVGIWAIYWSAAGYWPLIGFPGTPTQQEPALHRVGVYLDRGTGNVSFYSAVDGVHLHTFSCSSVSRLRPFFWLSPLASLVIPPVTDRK
UniProt Q9NX01, sequence (Q9NX01 whole entry, looked up): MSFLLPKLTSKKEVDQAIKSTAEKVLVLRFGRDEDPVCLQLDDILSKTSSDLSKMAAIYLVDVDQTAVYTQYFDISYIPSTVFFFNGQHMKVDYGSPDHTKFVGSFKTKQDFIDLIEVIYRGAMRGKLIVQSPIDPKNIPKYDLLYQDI
UniProt P51668, sequence (P51668 whole entry, looked up): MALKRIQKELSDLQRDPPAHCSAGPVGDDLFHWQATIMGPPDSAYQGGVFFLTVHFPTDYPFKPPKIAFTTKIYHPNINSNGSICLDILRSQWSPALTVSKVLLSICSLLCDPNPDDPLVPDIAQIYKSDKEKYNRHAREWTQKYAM
UniProt P61960, sequence (P61960 whole entry, looked up): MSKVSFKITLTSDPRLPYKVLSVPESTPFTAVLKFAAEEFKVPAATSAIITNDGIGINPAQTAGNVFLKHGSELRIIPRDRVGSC

Compound in the first experiment: FC(F)(F)c1ccc(/C=C/c2nc(COc3ccc(CCCCn4ccnn4)cc3)co2)cc1 [mubritinib]
Nature of the experiment: log2 fold change, soluble protein after heating vs DMSO (PISA); higher = thermal stabilisation; K562 cells, 10 uM, 30 min; active = over 0.2 and 3.5 SD of the protein, either way, in both replicates (recomputed). In outline:
(§1)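 Soluble protein was defined as the supernatant after 21,000xg for 90 min. It came from K562 cells at 2×10^6 cells/mL given 10 μM compound for 30 min, heated in aliquots for 3 min across 48°C-58°C, pooled, and extracted in PBS with 0.5% NP-40 at 4°C, and was quantified by TMTpro 16plex LC-MS/MS with equalised channel sums. Thermal stability against control samples, from duplicates, is reported as log2 fold change.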
As for UBIAD1 (UniProt Q9Y5Z9), the log2 fold change is -0.144 (inactive).

On to TMEM41A (UniProt Q96HV5), for which the log2 fold change was 0.062 (inactive).

Consider TRIM23 (UniProt P36406), for which the log2 fold change is 0.028 (inactive).

Turning to TXNL4B (UniProt Q9NX01), the log2 fold change was 0.17 (inactive).

For the target TSPAN13 (UniProt O95857), the log2 fold change was 0.226 (inactive).

Turning to UNC119B (UniProt A6NIH7), the log2 fold change is 0.14 (inactive).

In the case of TUT4 (UniProt Q5TAX3), the log2 fold change was -0.01 (inactive).

For the target VKORC1 (UniProt Q9BQB6), the log2 fold change is 0.035 (inactive).

UBAP2L (UniProt F8W726): the log2 fold change is -0.032 (inactive).

Take WASH2P (UniProt Q6VEQ5): the log2 fold change is 0.06 (inactive).

For TMEM184C (UniProt Q9NVA4), the log2 fold change is 0.01 (inactive).

As to VWA3B isoform 6 (UniProt Q502W6), the log2 fold change was 0.014 (inactive).

On to UBE2J1 (UniProt Q9Y385), for which the log2 fold change was 0.132 (inactive).

Turning to TMEM268 isoform 3 (UniProt Q5VZI3), the log2 fold change is 0.109 (inactive).

Turning to UFM1 isoform 2 (UniProt P61960), the log2 fold change is -0.015 (inactive).

Turning to TMEM106B (UniProt Q9NUM4), the log2 fold change is 0.023 (inactive).

Turning to UBE2D1 (UniProt P51668), the log2 fold change was 0.085 (inactive).

Turning to VPS37A (UniProt Q8NEZ2), the log2 fold change is -0.038 (inactive).

For XRCC6 (UniProt P12956), the log2 fold change was 0.043 (inactive).

In the case of UBXN10 (UniProt Q96LJ8), the log2 fold change is 0.067 (inactive).

As for TXNIP (UniProt Q9H3M7), the log2 fold change is -0.264 (inactive).

As to WEE1 (UniProt P30291), the log2 fold change is 0.394 (inactive).

Turning to TRABD (UniProt Q9H4I3), the log2 fold change was -0.032 (inactive).

On to TMEM164 (UniProt Q5U3C3), for which the log2 fold change was -0.067 (inactive).

Turning to TRIM44 (UniProt Q96DX7), the log2 fold change was 0.065 (inactive).

As for TUBAL3 (UniProt A6NHL2), the log2 fold change was -0.01 (inactive).

With TMEM8A (UniProt Q9HCN3), the log2 fold change is -0.001 (inactive).

In the case of TRIM4 (UniProt Q9C037), the log2 fold change is 0.033 (inactive).

With UXT isoform 2 (UniProt Q9UBK9), the log2 fold change was 0.014 (inactive).

Consider TMEM9B (UniProt Q9NQ34), for which the log2 fold change was 0.009 (inactive).

On to VPS35L (UniProt Q7Z3J2), for which the log2 fold change is 0.02 (inactive).

Turning to VPS13B (UniProt Q7Z7G8), the log2 fold change was 0.01 (inactive).

For TMEM179B (UniProt Q7Z7N9), the log2 fold change is -0.025 (inactive).

In the case of XIAP (UniProt P98170), the log2 fold change was 0.095 (inactive).

Take VPS51 (UniProt Q9UID3): the log2 fold change was 0.083 (inactive).

Compound in the next experiment: NC(=O)Nc1cc(-c2cccc(F)c2)sc1C(=O)N[C@H]1CCCNC1
The experiment is described as above. In outline:
as §1
Consider UBIAD1 (UniProt Q9Y5Z9), for which the log2 fold change was -0.089 (inactive).

As for TMEM41A (UniProt Q96HV5), the log2 fold change is -0.005 (inactive).

On to TRIM23 (UniProt P36406), for which the log2 fold change was -0.025 (inactive).

On to TXNL4B (UniProt Q9NX01), for which the log2 fold change was 0.098 (inactive).

Regarding TSPAN13 (UniProt O95857), the log2 fold change is -0.091 (inactive).

As for UNC119B (UniProt A6NIH7), the log2 fold change is -0.094 (inactive).

As to TUT4 (UniProt Q5TAX3), the log2 fold change is 0.028 (inactive).

VKORC1 (UniProt Q9BQB6): the log2 fold change is -0.006 (inactive).

On to WASH2P (UniProt Q6VEQ5), for which the log2 fold change is 0.067 (inactive).

Regarding TMEM184C (UniProt Q9NVA4), the log2 fold change is -0.185 (inactive).

On to UBE2J1 (UniProt Q9Y385), for which the log2 fold change was 0.031 (inactive).

In the case of TMEM268 isoform 3 (UniProt Q5VZI3), the log2 fold change is 0.12 (inactive).

With UFM1 isoform 2 (UniProt P61960), the log2 fold change is -0.031 (inactive).

TMEM106B (UniProt Q9NUM4): the log2 fold change is -0.042 (inactive).

With UBE2D1 (UniProt P51668), the log2 fold change was 0.119 (inactive).

For VPS37A (UniProt Q8NEZ2), the log2 fold change is -0.066 (inactive).

With XRCC6 (UniProt P12956), the log2 fold change is -0.064 (inactive).

UBXN10 (UniProt Q96LJ8): the log2 fold change is 0.062 (inactive).

With TXNIP (UniProt Q9H3M7), the log2 fold change is 0.091 (inactive).

As to WEE1 (UniProt P30291), the log2 fold change is -0.455 (inactive).

Consider TRABD (UniProt Q9H4I3), for which the log2 fold change is 0.008 (inactive).

For the target TMEM164 (UniProt Q5U3C3), the log2 fold change is 0.129 (inactive).

Turning to TRIM44 (UniProt Q96DX7), the log2 fold change was 0 (inactive).

For the target TUBAL3 (UniProt A6NHL2), the log2 fold change was 0 (inactive).

On to TMEM8A (UniProt Q9HCN3), for which the log2 fold change was -0.059 (inactive).

As to TRIM4 (UniProt Q9C037), the log2 fold change was -0.04 (inactive).

Consider UXT isoform 2 (UniProt Q9UBK9), for which the log2 fold change is -0.041 (inactive).

Consider TMEM9B (UniProt Q9NQ34), for which the log2 fold change is -0.025 (inactive).

As to TMEM219 (UniProt Q86XT9), the log2 fold change is 0.079 (inactive).

VPS35L (UniProt Q7Z3J2): the log2 fold change was -0.038 (inactive).

With VPS13B (UniProt Q7Z7G8), the log2 fold change is -0.064 (inactive).

Consider TMEM179B (UniProt Q7Z7N9), for which the log2 fold change was -0.235 (inactive).

As to XIAP (UniProt P98170), the log2 fold change is -0.004 (inactive).

For VPS51 (UniProt Q9UID3), the log2 fold change was -0.02 (inactive).

These data come from the supplement of paper PMC10849652.
